Inconclusive results are not listed. Active and inactive are the calls of the source. Unless noted, no cut-off is given here; in the data, nearly all actives have AC50 up to about 30 µM.

Consider six molecules from PubChem BioAssay.

Assay [1] is described as follows: growth inhibition of DIPG glioma cells, dose response, cell-based, JHH-DIPG-1, MIPE4.0, CellTiter-Glo, qHTS (AID 1347062; cut-off not given, nearly all actives have AC50 up to about 27 µM;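 for AC50: cells exposed to compound for two days before readout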). Particulars: JHH-DIPG-1 viability, CellTiter-Glo ATP luminescence.
A short description of assay [2]: growth inhibition of DIPG glioma cells, dose response, cell-based, SU-DIPG-IV, MIPE4.0, CellTiter-Glo, qHTS (AID 1347063).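 Note: compound exposure lasted 48 hours before the viability readout.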 Particulars: SU-DIPG-IV viability, CellTiter-Glo ATP luminescence.
Assay [3] can be described thus: SU-DIPG-VI glioma cell viability, MIPE4.0 library, CellTiter-Glo luminescence, qHTS (AID 1347066).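 Note: cells exposed to compound for 48 hours before readout.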 Particulars: CellTiter-Glo ATP luminescence.
Assay [4] can be described thus: JHH-DIPG-1 glioma cell viability, MIPE5.0 library, CellTiter-Glo luminescence, qHTS (AID 1347067; cut-off not given, nearly all actives have AC50 up to about 26 µM;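 note: cells exposed to compound for 48 hours before readout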). Particulars: JHH-DIPG-1 glioma viability, CellTiter-Glo ATP luminescence. In general terms: In ATP-based viability assays light output follows the ATP content of the culture.
The nature of assay [5]: SU-DIPG-XXV glioma cell viability, MIPE5.0 library, qHTS (AID 1347068; cut-off not given, nearly all actives have IC50 up to about 30 µM;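 for IC50: cells exposed to compound for 48 hours before viability readout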).
Assay [6] in a line: sensitizers of A549 cells to miR-34 induction, primary screen, imaging, A549 dox-inducible miR-34, nuclei and caspase counts (AID 1347080;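 active = compounds whose cell count with miR-34 switched on is under 0.7 times the count with it off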). The note with it: A549 miR-34 inducible, Hoechst nuclei count, 48 h.
Assay [7] in a line: growth inhibition of DIPG glioma cells, dose response, cell-based, SU-DIPG-XIII, MIPE5.0, CellTiter-Glo, qHTS (AID 1347064; cut-off not given, nearly all actives have AC50 up to about 23 µM;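 note: cells exposed to compound for 48 hours before the viability read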). The note with it: SU-DIPG-XIII viability, CellTiter-Glo ATP luminescence.
Assay [8] in a line: viability loss in pontine glioma line – cell-based, SU-DIPG-XXV, MIPE5.0, CellTiter-Glo, qHTS, dose response (AID 1347065; cut-off not given, nearly all actives have AC50 up to about 26 µM;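 note: cells exposed to compound for 48 hours before ATP readout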). The note with it: CellTiter-Glo ATP luminescence.
Assay [9] can be described thus: LFS_MB_P medulloblastoma growth inhibition, cell-based, chromothripsis tumors, cisplatin or BGB combos (AID 1671449; in the data active = inhibition above about 80%;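 note: cells exposed for 96 hours; 0% = vehicle DMSO and 100% = killing by high DMSO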). Particulars: LFS_MB_P medulloblastoma cells.
The nature of assay [10]: HDN33 neuroblastoma growth inhibition, cell-based, chromothripsis tumors, cisplatin or BGB combos (AID 1671450; in the data active = inhibition above about 80%;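 note: cells exposed to compound for four days; 0% = vehicle DMSO and 100% = cell killing by high DMSO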). Particulars: HDN33 neuroblastoma cells, stronger effect = higher value.
Assay [11] can be described thus: ICB984 medulloblastoma cell growth inhibition, synergistic combos for chromothripsis tumors, cisplatin or BGB combos (AID 1671451; call rule not given here;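 note: cells exposed for 96 hours before readout; 0% = vehicle DMSO and 100% = killing by high DMSO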). Particulars: ICB984 medulloblastoma cells, drug combinations, stronger effect = higher value.
A short description of assay [12]: HTB85 osteosarcoma cell growth inhibition, synergistic combos for chromothripsis tumors, BGB or cisplatin IC20 combos (AID 1671453; in the data active = inhibition above about 80%;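 note: cells exposed for 96 hours before readout; 0% = vehicle DMSO and 100% = high DMSO killing control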). Particulars: HTB85 osteosarcoma cells, drug combinations, stronger effect = higher value.
Assay [13] in a line: MDA-MB-436 breast carcinoma cell growth inhibition, synergistic combos for chromothripsis tumors, BGB or cisplatin combos (AID 1671458; call rule not given here;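 note: cells exposed for 96 hours; 0% = vehicle DMSO and 100% = killing by high DMSO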). The note with it: MDA-MB-436 breast carcinoma growth inhibition, drug combinations, stronger effect = higher value.
Assay [14] in a line: growth inhibition of BT084 medulloblastoma cells, cell-based, ICGC_MB145, cisplatin and BGB IC40 combos (AID 1671461; in the data active = inhibition above about 80%;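 note: cells exposed to drugs for 96 hours; 0% = vehicle DMSO and 100% = high DMSO full killing control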). Particulars: drug combinations, stronger effect = higher value.
Assay [15] can be described thus: growth inhibition of RCMB18 medulloblastoma cells, cell-based, cisplatin and BGB IC40 combos (AID 1671462; in the data active = inhibition above about 80%;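 note: cells exposed to compound for four days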). The note with it: stronger effect = higher value.
The nature of assay [16]: growth inhibition of CRL1545 osteosarcoma cells, cell-based, cisplatin and BGB IC20 combos (AID 1671464; in the data active = inhibition above about 80%;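 note: cells exposed to compound for 96 hours before readout; 0% = vehicle DMSO and 100% = high DMSO killing control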). The note with it: stronger effect = higher value.
The mark [17] stands for this setting: measured here: with BGB IC20 combination, at 0.5 µM.
Where [18] appears, read: measured here: with cisplatin IC20 combination, at 0.5 µM.

For the molecule `CNC1[C@@H](O)C(O[C@@H]2C(O)C(O[C@H]3O[C@H]([C@@H](C)NC)CC[C@H]3N)[C@@H](N)C[C@H]2N)OC[C@]1(C)O` (stereo partly specified), the outcome in assay [1], in [2] and in assay [3] was inactive.

For the molecule `COc1cc(C(=O)N2CCC(N3CCN(C)CC3)CC2)ccc1Nc1ncc2c(n1)N(C)c1ccccc1C(=O)N2C`, the results for the AC50 in [1], in assay [2] and in [4] were 16.6 µM (active), 16.6 µM (active) and 18.6 µM (active), respectively. Moreover, the IC50 (commonly the concentration that gives 50% inhibition) in assay [5] is 20.9 µM (active).

For the molecule `CC(C)(C)[C@H](NC(=O)c1ccc(N)c(Cl)c1)C(=O)N1CCC[C@H]1C(=O)N[C@H](C#N)CC(=O)O`, the result in assay [1], in assay [2] and in [3] was inactive.

Turning to `CC(C)N(CC[C@H](c1ccccc1)c1cc(CO)ccc1O)C(C)C`, the result in assay [1], in [2] and in assay [3] was inactive.

In the case of `O=C(Nc1nc2ccccc2n1CCN1CCOCC1)c1cccc([N+](=O)[O-])c1`, the AC50 (commonly the concentration at which the activity in the assay is half-maximal) is 14.8 µM (active) in assay [1] and 10.5 µM (active) in assay [2]. In addition, in assay [5], the molecule was called inactive. Moreover, the fold change was 0.827 (inactive) in assay [6] (stronger effect = lower value, cell number ratio, induced over uninduced) and 1.35 in assay [6] (measured here: relative caspase fold change +Dox/-Dox). Also, the cell count was 5540 in assay [6] (measured here: total cells with miR-34 induction, stronger effect = lower value) and 6700 in assay [6] (measured here: total cells without miR-34 induction).

As for `COc1ccc(C(=O)CC2(O)C(=O)Nc3c(Cl)ccc(Cl)c32)cc1` (stereo unspecified), the AC50 in assay [1] was 6.62 µM (active); in assay [7] it was 11.8 µM (active); in assay [8], 4.17 µM (active); in assay [4], 2.63 µM (active). Moreover, the molecule was classed as inactive in assay [3]. Further, the inhibition (as a rule, the change of the read-out against control, counted positive when it falls) is -20.8% (inactive) in assay [9] (at 0.5 µM, stronger effect = higher value); -14.2% in assay [9] (measured here: combination with BGB IC20, at 0.005 µM); -20.5% in [9] (measured here: combination with BGB IC40, at 0.005 µM); -14.8% in [9] (measured here: combination with BGB IC40, at 0.05 µM); -51.4% in assay [9] (measured here: combination with cisplatin, at 0.5 µM, stronger effect = higher value); 10.7% in assay [9] (measured here: combination with cisplatin, at 5 µM, stronger effect = higher value). Also, the inhibition in [10] (BGB combo, at 5 µM) was 63.6%; in [10] (at 0.5 µM) it was 28.4% (inactive); in assay [10] (cisplatin combo, at 5 µM), 59.7%; in assay [10] (setting [17]) it was 21.3%; in assay [10] (setting [18]), 16%; in assay [10] (single agent, at 5 µM) it was 93.1%. Besides, the inhibition in [11] (BGB IC20 combo, at 0.005 µM) is -4.85%; in assay [11] (BGB IC40 combo, at 0.005 µM), -25.9%; in assay [11] (BGB IC40 combo, at 0.05 µM), 11.3%; in assay [11] (at 0.5 µM), -24.6% (inactive); in assay [11] (cisplatin combo, at 0.05 µM), 8.85%; in assay [11] (cisplatin combo, at 0.5 µM) it was -32.2%. The inhibition in assay [11] (cisplatin combo, at 5 µM) was -25.3%; in assay [11] (measured here: 5 uM single agent, at 5 µM), -28.8%; in assay [12] (at 0.5 µM), 33.2% (inactive); in [12] (measured here: with BGB IC20, at 0.5 µM), 33.1%; in [12] (measured here: with BGB IC20, at 5 µM), 64.4%; in assay [12] (measured here: with cisplatin IC20, at 0.5 µM), 11.7%. For the same molecule, the inhibition in [12] (measured here: with cisplatin IC20, at 5 µM) is 63.8%; in assay [12] (single agent, at 5 µM), 88.4%; in assay [13] (at 0.5 µM) it was 2.68% (inactive); in assay [13] (measured here: BGB combination, at 0.5 µM), -5.4%; in assay [13] (measured here: BGB combination, at 5 µM), 40.2%; in [13] (measured here: cisplatin combination, at 0.5 µM), -2.19%. Further, the inhibition in assay [13] (measured here: cisplatin combination, at 5 µM) is 64.3%; in [14] (at 0.5 µM), -18.2% (inactive); in assay [14] (cisplatin combination, at 0.5 µM), 1.77%; in assay [14] (cisplatin combination, at 5 µM) it was 10.6%; in assay [14] (measured here: BGB IC40 combination 0.05 uM, at 0.05 µM) it was 2.03%; in assay [14] (single agent, at 5 µM), 40.8%. The inhibition in assay [15] (at 0.5 µM) was -4.73% (inactive); in [15] (cisplatin combo, at 5 µM) it was 26.4%; in [15] (measured here: BGB IC40 combination, at 0.05 µM), -41.1%; in assay [15] (measured here: combination with cisplatin, at 0.5 µM), 6.7%; in assay [15] (single agent, at 5 µM), 24.9%; in [16] (at 0.5 µM), 0.14% (inactive). Further, the inhibition was 16.2% in assay [16] (setting [17]); -10.3% in [16] (setting [18]); -6.9% in assay [16] (single agent, at 0.05 µM); 77.7% in assay [16] (single agent, at 5 µM).
